We go through one molecule from PubChem BioAssay (NCATS).

Experiment [1] can be described thus: Cell Viability - BJ (AID 421; calls by dose curve;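 further: potency means the concentration at half of the fitted maximal effect; cells exposed to compound for 40 hours at 37 °C before readout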). As to conditions: BJ fibroblast viability, qHTS. In short, it runs like this: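 Luminescent ATP signal (CellTiter-Glo, 20 min at room temperature) served as the read-out of viable BJ cells after 40 hours of compound treatment. Responses were scaled between DMSO and 100 uM tamoxifen, and AC50 values were obtained by Hill modeling.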
A general note: In qHTS, concentration-response curves come from the screen itself.

The nature of experiment [2]: Cell Viability - Jurkat (AID 426;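 active means dose-dependent loss of cell ATP signal giving a full or clear fitted curve, ranked by lower potency value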; further: potency means the concentration at half of the fitted maximal effect). The settings on record: qHTS. In short, it runs like this: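 Seed 5000 Jurkat E6-1 cells/well; add compound; incubate 40 hr at 37 °C; add CellTiter-Glo; wait 20 min at room temperature; read luminescence. Fit concentration-response with Hill equation for AC50.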
Experiment [3] can be described thus: Cell Viability - Hek293 (AID 427;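 active means compounds whose dose-response curve shows a full or clear partial loss of cell viability, called from curve shape rather than a numeric limit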;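 further: potency means the concentration at half of the fitted maximal effect; cells exposed to compound for 40 hours at 37 °C before reading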). The settings on record: qHTS. In short, it runs like this: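 Luminescent ATP read-out (CellTiter-Glo, 20 min RT) after 40 hr compound exposure at 37 °C in complete medium. Signal normalized to DMSO (basal) and 100 uM tamoxifen (100% inhibition); concentration-response fitted with the standard Hill equation to give AC50.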
A short description of experiment [4]: Cell Viability - HepG2 (AID 433; calls by dose curve;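 further: potency means the concentration at half of the fitted maximal effect; potency for ATP loss meaning cytotoxicity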). As to conditions: qHTS. In short, it runs like this: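 HepG2 cells, 1500 per well, treated 40 hr at 37 °C in complete medium; viability from intracellular ATP by CellTiter-Glo luminescence. Normalized to DMSO and 100 uM tamoxifen; AC50 from Hill fit of qHTS concentration-response.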
Experiment [5] is described as follows: Cell Viability - MRC5 (AID 434; calls by dose curve;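 further: potency means the concentration at half of the fitted maximal effect; potency reflects cytotoxicity seen as loss of intracellular ATP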). The settings on record: MRC5 lung fibroblast viability, qHTS. A digest of the protocol: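 qHTS cytotoxicity in human lung fibroblast MRC5 cells; 40 hr treatment, 37 °C; cellular ATP by luciferase luminescence; DMSO = 0%, 100 uM tamoxifen = 100% inhibition; Hill-fit AC50.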
Experiment [6] can be described thus: Cell Viability - SK-N-SH (AID 435; calls by dose curve;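 further: potency means the concentration at half of the fitted maximal effect; compound exposure lasted 40 h at 37 °C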). As to conditions: SK-N-SH neuroblastoma cell viability qHTS. A digest of the protocol: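 SK-N-SH neuroblastoma cells (1500/well) treated 40 h at 37 °C in complete medium; viability read as cellular ATP by CellTiter-Glo luminescence. Normalized to DMSO and 100 uM tamoxifen; AC50 from Hill fits of qHTS concentration-response.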

The nature of experiment [7]: Cell Viability - N2a (AID 540).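 Further: plate controls were DMSO alone for no effect and tamoxifen control for full effect; nearly all actives have a fitted effect of over 45% in size.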 As to conditions: N2a mouse neuroblastoma cell viability; at 92.2 µM (top of the series). In short, it runs like this:
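First, 1500 N2a cells per well incubate 5 hr at 37 °C; next, compounds are added and incubated 40 hr at 37 °C; finally CellTiter-Glo is added and luminescence read after 20 min, with AC50 derived by Hill modeling.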

Experiment [8] is described as follows: Cell Viability - NIH 3T3 (AID 541).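 Further: plate controls were DMSO alone for no effect and tamoxifen positive control for full effect; nearly all actives have a fitted effect of over 25% in size.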 The settings on record: NIH 3T3 cell viability, qHTS; activity change, negative = cytotoxicity: at 92.2 µM (top of the series). A digest of the protocol:
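AC50 values reflect concentration-dependent loss of intracellular ATP in NIH 3T3 cells after 40 hr treatment in complete culture medium, quantified by luciferase-based luminescence.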

Experiment [9] in a line: Cell Viability - HUV-EC-C (AID 542). Further: on the % scale 0 is the no-effect control and ±100 the full control effect; nearly all actives have a fitted effect of over 35% in size. A digest of the protocol:
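Decrease in cellular ATP, quantified by luciferase luminescence, reflects toxicity in normal human vascular endothelial HUV-EC-C cells given compound for 40 hr in complete culture medium. Values are AC50s from concentration-response curves.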

Experiment [10] in a line: Cell Viability - H-4-II-E (AID 543). Further: on the % scale 0 is the no-effect control and ±100 the full control effect; nearly all actives have a fitted effect of over 35% in size. A digest of the protocol: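 Here, cytotoxicity is measured in the rat hepatoma line H-4-II-E as loss of intracellular ATP after 40 hr compound treatment, detected by luciferase luminescence.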
The nature of experiment [11]: Cell Viability - SH-SY5Y (AID 544). Further: nearly all actives have a fitted effect of over 55% in size. As to conditions: SH-SY5Y neuroblastoma cell viability; viability change, negative = cytotoxic: at 92.2 µM (top of the series). A digest of the protocol:
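Cytotoxicity is scored as a concentration-dependent fall in intracellular ATP in human SH-SY5Y cells treated 40 hr in complete culture medium. Potency is expressed as AC50 from a Hill equation fit.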

The nature of experiment [12]: Cell Viability - Renal Proximal Tubule (AID 545). Further: nearly all actives have a fitted effect of over 40% in size. As to conditions: renal proximal tubule cells viability; at 91.7 µM (top of the series), primary cells of rat origin unless noted. A digest of the protocol:
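Rat renal proximal tubule primary cells, 1000/well, exposed to compounds for 40 hr at 37 °C in complete medium; cellular ATP read by CellTiter-Glo luminescence. AC50 from concentration-response fitted with standard Hill equation.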

The nature of experiment [13]: Cell Viability - Mesenchymal (AID 546).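 Further: cells exposed to compound for 40 hours before reading.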 In short, it runs like this: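 AC50 values reflect the drop in intracellular ATP in a human kidney mesenchymal line derived from normal glomeruli. Treatment lasts 40 hr at 37 °C in complete medium, and the signal comes from CellTiter-Glo luminescence.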
Experiment [14] in a line: Cellular Toxicity (caspase-3) HepG2 (AID 654).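 Further: cells exposed to compound for 16 hours before reading; 0% = DMSO alone and 100% = caspase signal from 100 µM tamoxifen.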 In short, it runs like this:
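qHTS, HepG2, 1500 cells/well, complete medium; cpd 16 h 37 °C; Caspase-Glo 3/7, 20 min RT; lum. Norm: DMSO vs 100 uM tamoxifen; AC50 Hill fit.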

Experiment [15] in a line: Cellular Toxicity (caspase-3) Jurkat (AID 655).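 Further: cells exposed to compound for 16 h at 37 °C before reading.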 The settings on record: Jurkat caspase-3 activation, luminescence, DMSO = 0%, tamoxifen = 100%; at 92.2 µM (top of the series). In short, it runs like this:
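Jurkat cells (5000/well) in complete medium exposed 16 h at 37 C; caspase-3/7 activity read by Caspase-Glo luminescence after 20 min at room temperature. Normalized to DMSO and 100 uM tamoxifen; AC50 from Hill fits.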

Experiment [16] is described as follows: Cellular Toxicity (caspase-3) HUV-EC-C (AID 656). In short, it runs like this:
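HUV-EC-C cells (1000/well) in complete medium, compound-treated 16 h at 37 °C; caspase-3/7 activity read by Caspase-Glo 3/7 luminescence. Normalized to DMSO (basal) and 100 uM tamoxifen (100%); AC50 from Hill-equation concentration-response fits.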

The nature of experiment [17]: Cellular Toxicity (caspase-3) SHSY5Y (AID 657). A digest of the protocol: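 SH-SY5Y human neuroblastoma cells, 1500/well, exposed to compound for 16 hours at 37 °C in complete medium. Caspase-3/7 activity read by Caspase-Glo luminescence after 1 hr at room temperature, normalized to DMSO and 10 uM staurosporine; AC50 from Hill fit.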
Experiment [18] can be described thus: Cellular Toxicity (caspase-3) BJ (AID 658).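 Further: 0% = DMSO basal and 100% = 10 µM staurosporine.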 A digest of the protocol:
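Readout: Caspase-Glo 3/7 luminescence increase in BJ cells after 16 hr treatment at 37 °C. Staurosporine and tamoxifen served as positive controls; AC50 values came from Hill modelling of data normalized to DMSO and 10 uM staurosporine.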

Experiment [19] is described as follows: Cellular Toxicity (caspase-3) MRC-5 (AID 659).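 Further: 0% = DMSO basal and 100% = 10 µM staurosporine.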 In short, it runs like this:
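Concentration-dependent caspase 3/7 activation is measured in human normal lung fibroblasts (MRC-5) following 16-hour treatment. AC50 values come from standard Hill-equation modeling of luminescence normalized to DMSO and 10 uM staurosporine.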

Experiment [20] can be described thus: Cellular Toxicity (caspase-3) Mesangial (AID 660).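 Further: cells exposed to compound for 16 h before the caspase read.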 A digest of the protocol: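 Concentration-response qHTS: compound-induced rise in caspase 3/7 luminescence in human mesangial cells after 16 h, normalized to DMSO and 100 uM tamoxifen controls.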
A short description of experiment [21]: Cellular Toxicity (caspase-3) SK-N-SH (AID 661).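 Further: 0% = DMSO basal and 100% = 10 µM staurosporine.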 In short, it runs like this:
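Caspase 3/7 activation is measured as a luminescence increase from aminoluciferin released by substrate cleavage in SK-N-SH cells after 16 hr compound treatment; values are AC50 from concentration-response curves.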

Experiment [22] can be described thus: Cellular Toxicity (caspase-3) H-4-II-E (AID 663).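 Further: cells exposed to compound for 16 hr before readout.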 A digest of the protocol:
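Apoptosis induction is scored as increased luminescence from caspase 3/7 substrate cleavage in rat hepatoma H-4-II-E cells exposed to compound for 16 hr. Activity is scaled between DMSO and 100 uM tamoxifen.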

A short description of experiment [23]: Cellular Toxicity (caspase-3) Hek293 (AID 664).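 Further: cells exposed to compound for 16 h at 37 °C before readout.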 In short, it runs like this:
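Activation of caspase-3/7 is measured as increased luminescence from cleaved peptide-aminoluciferin substrate in HEK293 cells treated 16 hours at 37 °C. AC50 values come from Hill-equation fits of concentration-response data.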

A number with no mark means an inactive call. Records with an inconclusive call do not appear. Activity calls are given as the source filed them. Unless noted, the call rests on the fitted dose curve; in most records, active means well fitted curve in the direction sought with a large enough effect; inconclusive means small, poorly fitted or top-dose-only effect, or another doubt; inactive means no such curve, though single readings can be large; an effect the other way counts as inactive or inconclusive. Bounds are passed on as bounds.

For `Clc1cc(Cl)c(-c2cc(Cl)c(Cl)cc2Cl)cc1Cl`, the Potency is greater than 92 µM in [1]; greater than 92 µM in experiment [2]; greater than 92 µM in experiment [3]; greater than 92 µM in experiment [4]; 24.3 µM (active) in experiment [5]; greater than 92 µM in experiment [6]. Moreover, the results for the activity change, negative = cytotoxicity in [7], in experiment [8] and in [12] were -93.1% (active), -24.8% and -5.09% [at 91.7 µM], respectively. The Potency result in experiment [9], in experiment [10] and in experiment [11] was “inactive” each time. For the same molecule, the outcome in experiment [13], in experiment [14], in experiment [16], in [17], in experiment [18] and in experiment [19] was inactive. The molecule was called inactive in experiment [20], in experiment [21], in experiment [22] and in [23]. Also, the caspase-3 activation in experiment [15] is 0.996%.
